The structures appear in SMILES notation. The campaign covered roughly 190,000 compounds. About 1,300 (0.68%) were called active. This is one part of a sample in which actives are shown more often than they occur. Unmarked numbers belong to inactive results. Cut-off read from the data, not from the text of the source: active = inhibition above about 50%; inactive = the rest.

Results on 96 compounds are retold here after PubChem BioAssay AID1220 (Sanford-Burnham Center for Chemical Genomics, 2008).

This assay deals with Mannose-6-phosphate isomerase (Homo sapiens) (UniProt P34949). The assay can be described thus: human PMI inhibitors, high substrate, primary screen, biochemical, fluorescence intensity, high mannose 6-phosphate (AID 1220). The note with it: recombinant PMI enzyme, coupled fluorescence intensity; at 20 µM; active compounds read high.
Mannose-6-phosphate isomerase (Homo sapiens), sequence (P34949 whole entry, looked up): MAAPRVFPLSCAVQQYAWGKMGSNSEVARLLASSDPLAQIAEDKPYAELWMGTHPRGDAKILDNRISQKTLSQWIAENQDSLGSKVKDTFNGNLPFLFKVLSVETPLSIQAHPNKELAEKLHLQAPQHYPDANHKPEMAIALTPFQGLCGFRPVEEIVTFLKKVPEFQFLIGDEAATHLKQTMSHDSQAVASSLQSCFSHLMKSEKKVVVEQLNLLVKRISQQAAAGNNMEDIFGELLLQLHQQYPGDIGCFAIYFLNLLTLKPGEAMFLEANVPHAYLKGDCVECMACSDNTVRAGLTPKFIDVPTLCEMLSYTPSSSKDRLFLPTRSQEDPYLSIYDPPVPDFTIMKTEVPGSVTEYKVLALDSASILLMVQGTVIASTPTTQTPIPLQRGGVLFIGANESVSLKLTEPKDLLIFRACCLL
`CC1(C)CC(=O)C2=C(C1)OC(N)=C(C#N)C21CCN(C(=O)OCc2ccccc2)CC1`: the inhibition is 4.4%.
Take `Cn1ncc(N=Cc2ccccc2)c1C(=O)Nc1cccc(Cl)c1`: the inhibition is 14.7%.
On to `CN1CCN(Cc2cc(Cl)c3cccnc3c2OC(=O)c2cccs2)CC1`, for which the inhibition is 50.4% (active).
The result for `CC1C(=O)Nc2ccccc2N1C(=O)C1CC1` (stereo unspecified) reads -7.6%.
For the compound `CC(=O)c1ccc2c3c(cccc13)CC2`, the inhibition is 6%.
For the compound `Cc1ccccc1NC(=S)N1CCN(C(=O)c2ccco2)CC1`, the inhibition is 5.1%.
With `CN(C)/C=C/C(=O)c1cnc(-c2ccc(Cl)cc2)s1`, the inhibition is 0.9%.
The figure for `CC(C)CN1C(=O)c2ccc(NC(=O)c3ccco3)cc2C1=O` is 6.2%.
`CCc1ccc(C(=O)CN2C(=O)C(C)N(c3ccc(C)cc3)C2=O)cc1` (stereo unspecified): the inhibition was 4.9%.
The result for `Cc1ccc2cc(C=O)c(Cl)nc2c1` reads 39.8%; that for `COc1cc(C(=O)Oc2cc(C)cc(C)c2)cc(OC)c1OC`, 9.6%.
As for `COc1cccc(CC2(CO)CCN(Cc3ccc4cccc(F)c4n3)CC2)c1`, the inhibition was 13.1%.
Consider `COc1ccc2[nH]c(=O)c(CNc3ccc(C)c(C)c3)cc2c1`, for which the inhibition is 48.9%.
For `COc1ccc(NC(=S)Nc2ccc3nsnc3c2)cc1`, the inhibition was 47%.
Regarding `Cc1cc(N)n2ncc(-c3ccc(F)cc3)c2n1`, the inhibition was 6.9%.
`N#CC1=C(N)C(C#N)(C#N)C(c2cccnc2)C2CC(c3ccccc3)CC=C12` (stereo unspecified): the inhibition is 47.2%.
As for `CC(C)CSc1n[nH]c(=S)s1`, the inhibition was -41%.
On to `Cc1[nH][nH]c(=O)c1C(c1c(C)[nH][nH]c1=O)c1cn(Cc2ccc(Cl)c(Cl)c2)c2ccccc12`, for which the inhibition is 58% (active).
As for `COC(=O)c1ccc(/C=N/NC(=O)CNc2cccc(C)c2)cc1`, the inhibition is 9.8%.
Regarding `COC(=O)c1cccc(NC(=S)N2CCN(c3ccccc3F)CC2)c1`, the inhibition is 4.7%.
As for `Cc1oc2c(c1C(=O)O)C(=O)c1ccccc1C2=O`, the inhibition is -9.6%.
Consider `O=C(Nc1cccc(NC(=O)c2cccs2)c1)c1cccnc1`, for which the inhibition was 50.8% (active).
The figure for `Cc1ccnc(NC(c2cccnc2)c2ccc3cccnc3c2O)c1` (stereo unspecified) is 18%.
For the compound `CC1=C(C(=O)N2CCOCC2)C(c2cccc(C)c2)NC(=S)N1` (stereo unspecified), the inhibition was -12.7%.
Turning to `COC(=O)C1CCN(Cc2ccc(OCCCN3CCN(c4ccc([N+](=O)[O-])cc4)CC3)cc2)CC1`, the inhibition is 14%.
The figure for `CC(C)CC(=O)OCc1cn(-c2ccccc2)nn1` is -8.7%; for `COC(=O)C1=C(C)NC2=C(C(=O)CCC2)C1c1cn(Cc2ccc(Br)cc2)nc1-c1ccccc1` (stereo unspecified) it is 13.4%.
`Cc1c(Cl)cccc1NC(=S)Nc1ccccn1`: the inhibition was 3.2%.
As to `CCOc1ccc(N/C(C)=C\C(=O)c2ccc3c(c2)OCCO3)cc1`, the inhibition is 61.4% (active).
The result for `CN(C)N1C(N)=C(C#N)C(c2ccccc2)C2=C1CCCC2=O` (stereo unspecified) reads 42.1%; that for `COc1cc2c(C#N)c(N3CCN(c4ccccc4OC)CC3)nc(N)c2c(N)n1`, 54% (active).
As to `Cc1noc(C)c1COC(=O)COc1ccc(C#N)cc1`, the inhibition was -4.4%.
The figure for `N#CC1=C(N)Oc2c(ccc3ccccc23)C1c1ccsc1` (stereo unspecified) is 53.2% (active); for `O=C(CN1CCN(Cc2ccccc2)CC1)N1CCCc2c1c(=O)oc1ccc(O)cc21` it is 3.1%.
Turning to `CC(=O)Nc1c(O)c2ccccc2[nH]c1=O`, the inhibition is 17.5%.
Consider `CCCC(=O)Nc1nnc(C2CCCO2)s1` (stereo unspecified), for which the inhibition is 17.6%.
For the compound `NC(=O)c1c(NC(=S)Nc2ccc(F)cc2)sc2c1CCCC2`, the inhibition was 2.3%.
For `O=C1c2ccccc2C(=O)c2c1cccc2N1CCCC1`, the inhibition was 19.4%.
Consider `CCC(=O)Nc1cc(-c2nn3c(C)nnc3s2)ccc1C`, for which the inhibition is 1.7%.
For `CC(C)N(C(=O)CSc1nnc(CN2CCCCCC2=O)n1-c1ccccn1)C(C)C`, the inhibition was -4.7%.
The figure for `Cc1ccc(CNC(=O)c2cc3c(-c4ccc(Cl)cc4)nn(C)c3s2)o1` is 12.8%; for `O=C(Oc1cccc2cccnc12)c1cccc(N2C(=O)C3C4CCC(C4)C3C2=O)c1` (stereo unspecified) it is 51.9% (active); for `O=C(CSc1ccc(-c2ccc(F)cc2)nn1)N1CCCc2ccccc21` it is 13.5%.
As for `Cc1cc2cc(C=O)c(Cl)nc2cc1C`, the inhibition is 58.2% (active).
In the case of `COc1ccc2nc(SCC(C)=O)c(C#N)cc2c1`, the inhibition was -92.4%.
The figure for `O=C(O)C1=C[C@@H](c2ccccc2)C[C@@H](OCc2ccc(CO)cc2)O1` is -9.3%; for `CC1CCN(C2(O)C(=O)Nc3ccc(Br)cc32)CC1` (stereo unspecified) it is -1.3%; for `COc1ccc(OC)c(N=c2ssnc2Cl)c1` it is 67.4% (active).
Turning to `CCOC(=O)C1=C2c3ccc4ccccc4c3CC(C)(C)N2C(=O)C1=O`, the inhibition is 27.6%.
With `CCNc1ccc(C(=O)OCC)cc1NC(=O)c1cccc(S(=O)(=O)N2CCOCC2)c1`, the inhibition was 8.8%.
For `O=C1S/C(=C\c2ccc(N3CCOCC3)o2)C(=O)N1Cc1ccc(F)cc1`, the inhibition is 57.3% (active).
The result for `CC(C)Cc1nc(N2CCC(C(N)=O)CC2)c2nnn(Cc3ccccc3)c2n1` reads -15%; that for `COc1ccc2ccccc2c1C1CC(=O)N2CN(C)CSC2=C1C#N` (stereo unspecified), 68.7% (active).
With `Cc1ccc(NC2=C(Cl)C(=O)c3ccccc3C2=O)cc1`, the inhibition was 41.8%.
As for `CCOc1ccc(NC(=S)Nc2cc(OC)c(Cl)cc2OC)cc1`, the inhibition was 24.8%.
The result for `COc1cc([C@H](Cc2ccccc2)NC(C)=O)oc(=O)c1` reads 53.9% (active); that for `COC(=O)c1nnn(-c2nc(N3CCOCC3)nc(N3CCOCC3)n2)c1C`, 8.7%.
`O=C(Cn1cnc2sc(-c3ccccc3)cc2c1=O)NCc1ccccc1`: the inhibition was -8.4%.
On to `COc1ccc(C)cc1NC(=O)c1ccoc1C`, for which the inhibition was 3.7%.
Turning to `Cc1ccc(N2C(=O)NC(NC(=O)C(C)(C)C)(C(F)(F)F)C2=O)cc1` (stereo unspecified), the inhibition was 4.9%.
On to `CC(C)C(c1nnnn1Cc1ccc(F)cc1)N1CCN(c2ccc(O)cc2)CC1` (stereo unspecified), for which the inhibition is 66.2% (active).
The result for `CC(C)(C)CNc1cc(N2CCOCC2)ccc1[N+](=O)[O-]` reads 16.1%; that for `CC1=C(Sc2nc3ccccc3[nH]2)C(=O)NC(C)(C)C1`, 0.2%; that for `COc1ccc(CN=CC2=C(O)CC(C)(C)CC2=O)cc1`, 12.4%.
Regarding `COc1ccc(NC(=O)c2cccc(S(=O)(=O)N3CCOCC3)c2)cn1`, the inhibition was -1.9%.
For the compound `CC(=O)N/N=C/c1c(C)[nH]n(-c2ccccc2)c1=O`, the inhibition was 7.9%.
Regarding `O=[N+]([O-])c1ccccc1-c1ccc(/C=N/n2cnnc2)o1`, the inhibition was 51.1% (active).
Take `N#CC1=C2SCN(c3ccccc3)CN2C(=O)CC1c1ccccc1Cl` (stereo unspecified): the inhibition was -41%.
As to `CCOC(=O)c1c(C)oc2c1c(C(c1ccncc1)N1CCOCC1)c(O)c1ccccc12` (stereo unspecified), the inhibition is 10.8%.
In the case of `Cc1n[nH]c(C)c1Sc1ccccc1N=Cc1cc(Cl)cc([N+](=O)[O-])c1O`, the inhibition was 0.8%.
The figure for `COc1cc(C(c2oc(CO)cc(=O)c2O)c2oc(CO)cc(=O)c2O)cc(OC)c1OC` is -11.4%; for `Cc1nn(CC(=O)NCc2ccccc2F)c(C)c1[N+](=O)[O-]` it is 2.2%.
The result for `CC(=O)Nc1ccccc1OCC(=O)c1cc(C)n(Cc2cccs2)c1C` reads 17.5%; that for `O=C(Nc1ccc(N2CCCCCC2)cc1)c1ccccc1Cl`, 27.3%; that for `Oc1c(C(c2ccc(Cl)cc2)N2CCCC2)cc(Cl)c2cccnc12` (stereo unspecified), 44.8%.
As to `Nc1cc2c(cc1C(=O)c1ccccc1F)OCCO2`, the inhibition is 13.3%.
Consider `COc1ccc(CCN(Cc2cc3cc(C)cc(C)c3nc2Cl)C(=O)C2CC2)cc1`, for which the inhibition is 15.7%.
For the compound `CSc1ccc(/C=N/NC(=O)CN2CCN(Cc3ccccc3Cl)CC2)cc1`, the inhibition is 0.4%.
The figure for `O=C1CC(c2ccccc2)CC(O)=C1C=NCc1ccccc1Cl` (stereo unspecified) is 4.3%.
With `Cc1cc(C)c2c(N)c3cccc(C)c3nc2n1`, the inhibition was 5.4%.
Consider `O=C1CN(C(=O)c2ccccc2)c2ccccc2N1`, for which the inhibition is 6.5%.
On to `COc1cc(NC(=S)Nc2ncccc2C)cc(OC)c1OC`, for which the inhibition was 31%.
The result for `O=C(CNc1cccc2ccccc12)N/N=C/c1cccc(Oc2ccccc2)c1` reads 51.8% (active); that for `COc1ccc(O)c(CNc2ccccc2F)c1`, 17.2%; that for `CCC(=O)NC(/C=C/c1ccccc1)c1cc([N+](=O)[O-])c2cccnc2c1O` (stereo unspecified), 46.8%.
The result for `CNC(=O)c1ccc(-c2sc3nc(N4CCOCC4)c4c(c3c2N)CCCC4)o1` reads 55.4% (active); that for `Cc1nn(C)cc1C1C(C#N)=C(N)N(c2cccnc2)C2=C1C(=O)CCC2` (stereo unspecified), 28.3%; that for `CN1CCOc2cc(S(=O)(=O)Nc3ccc(F)cc3)ccc21`, 0.5%.
In the case of `O=C(c1ccccc1)N(Cc1cccnc1)C1(C(=O)Nc2ccccc2)CCCCC1`, the inhibition is -14%.
The result for `Cc1ccc(/C=C2\SC(=S)N(C3CCS(=O)(=O)C3)C2=O)cc1` (stereo unspecified) reads -2.5%; that for `COc1ccc(CNS(=O)(=O)NCc2ccc(OC)c(OC)c2)cc1`, -3.8%; that for `Cc1nn(-c2ccccc2)c2[nH]c(=O)c(CNc3ccc(N4CCOCC4)cc3)cc12`, 55.6% (active).
Regarding `CCNC(=S)Nc1ccc(Cl)c(C(F)(F)F)c1`, the inhibition is 7.2%.
The figure for `Cc1sc2ncnc(NCC(C)(C)N3CCOCC3)c2c1C` is -3.6%; for `COc1ccc(OC)c(NC(=O)Nc2ccccc2C)c1` it is 1.9%; for `C=CCNC(=S)N1CCC(C(=O)c2ccc3c(c2)OCCO3)CC1` it is 12.3%.

The inhibition is the change of the read-out against control, counted positive when it falls.
